Data reported in the supplement of paper PMC11219838.
Values without a mark were called inactive.

These compounds were tested on Caenorhabditis elegans L1 (N2) (assay: survival and reproduction score of C. elegans L1 (0: 0-10 living worms, 1: 11-20, 2: 21-50, 3: >50, 4: overgrown) (score 0-4); higher = more worms, less nematicidal, active = 1 or less; extreme values may be limits of the assay). Details: 60 µM; 6 days; temperature: 20 °C.
Summary of the method: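 Worm survival and reproduction were recorded as an ordinal score of living worms per well, read under a dissection microscope. Each 96-well well held about 20 synchronized C. elegans N2 L1s with E. coli HB101 in liquid NGM and compound at 60 µM final (0.6% v/v DMSO), sealed and shaken at 200 rpm, 20 °C, for 6 days. Scores ranged from 0 (0–10 worms) to 4 (overgrown, starved) and were the mean of two biological replicates.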
With `CCc1ccc(OCc2nc(-c3cccc(OC)c3)no2)cc1` the “survival and reproduction score” value was 4.
For `O=C(CSc1nnc(-c2cccc(Cl)c2)o1)N1CCCCC1`, the “survival and reproduction score” value was 4.
In the case of `COc1ccc(NC(=O)c2ccccc2-c2nc(-c3ccccc3C)no2)cc1`, the “survival and reproduction score” value is reported as 4.
For `Cc1cc(C)c(C)c(OCc2nc(-c3cccnc3)no2)c1`, the “survival and reproduction score” value was 4.
`Clc1ccc(OCc2nc(-c3ccccc3)no2)cc1` was tested, and the “survival and reproduction score” value was 4.
`COc1ccc(CSc2nnc(-c3ccc(Cl)cc3Cl)o2)cc1` was tested, and the “survival and reproduction score” value was 0 (active).
In the case of `Cc1cccc(-c2nnc(SCC(=O)NCCc3ccccc3)o2)c1`, the “survival and reproduction score” value is reported as 4.
With `COc1cccc(-c2nnc(SCC(=O)NC3CCCCC3)o2)c1` the “survival and reproduction score” value was 4.
For `O=C(CSc1nnc(-c2ccco2)o1)c1ccccc1`, the “survival and reproduction score” value was 4.
`COc1ccc(-c2nnc(SCC(=O)Nc3cccc(Cl)c3Cl)o2)cc1` was tested, and the “survival and reproduction score” value was 4.
`COc1nc(-c2ccc(C)cc2)ccc1-c1noc(C)n1` was tested, and the “survival and reproduction score” value was 4.
In the case of `COc1ccccc1-c1nnc(SCC(=O)Nc2nc(C)cs2)o1`, the “survival and reproduction score” value is reported as 4.
For `Cc1cccc(-c2noc(-c3ccc(F)cc3)n2)c1`, the “survival and reproduction score” value was 2.
With `Cc1ccc(OCc2nc(-c3ccccc3Cl)no2)cc1C` the “survival and reproduction score” value was 2.
For `Cc1ccc(OCc2nc(-c3ccc(Cl)cc3)no2)cc1C`, the “survival and reproduction score” value was 4.
With `O=C(CSc1nnc(-c2ccccc2)o1)OCc1ccccc1` the “survival and reproduction score” value was 4.
With `COc1ccc(Cl)cc1NC(=O)CSc1nnc(-c2ccc(Br)cc2)o1` the “survival and reproduction score” value was 4.
In the case of `COc1nc(-c2ccc(C)cc2)ccc1-c1noc(-c2ccc(F)cc2)n1`, the “survival and reproduction score” value is reported as 4.
For `COc1cccc(NC(=O)CSc2nnc(-c3ccc(C)cc3)o2)c1`, the “survival and reproduction score” value was 4.
In the case of `Clc1ccccc1-c1noc(COc2ccc(Br)cc2)n1`, the “survival and reproduction score” value is reported as 4.
For `Cn1c(SCc2nc(-c3ccc(Br)cc3)no2)nnc1-c1ccco1`, the “survival and reproduction score” value was 4.
With `Cc1ccccc1-c1nnc(SCc2ccc(F)cc2)o1` the “survival and reproduction score” value was 3.5.
In the case of `COc1ccc(-c2nnc(SCC(=O)c3ccc4ccccc4c3)o2)cc1`, the “survival and reproduction score” value is reported as 4.
With `O=C(CSc1nnc(-c2ccco2)o1)Nc1ccccc1F` the “survival and reproduction score” value was 4.
For `CC(C)(C)c1ccc(-c2nnc(SCC(=O)c3ccc(F)cc3)o2)cc1`, the “survival and reproduction score” value was 4.
With `COc1ccc(Cl)cc1-c1nc(-c2ccc3c(c2)OCO3)no1` the “survival and reproduction score” value was 4.
In the case of `Fc1cccc(Cl)c1CSc1nnc(-c2ccccc2Cl)o1`, the “survival and reproduction score” value is reported as 4.
With `COc1ccc(-c2nc(-c3ccccc3Cl)no2)cc1` the “survival and reproduction score” value was 4.
In the case of `c1cc(-c2noc(C34CC5CC(CC(C5)C3)C4)n2)ccn1`, the “survival and reproduction score” value is reported as 4.
`Cc1cccc(-c2nnc(SCC(=O)Nc3ccc(Br)c(C)c3C)o2)c1` was tested, and the “survival and reproduction score” value was 4.
In the case of `Cc1cccc(OCc2nc(-c3ccc(-n4cccc4)cc3)no2)c1`, the “survival and reproduction score” value is reported as 4.
In the case of `Brc1ccc(-c2nc(-c3ccncc3)no2)cc1`, the “survival and reproduction score” value is reported as 0 (active).
For `O=C(CSc1nnc(-c2cccc(Cl)c2)o1)Nc1nccs1`, the “survival and reproduction score” value was 4.
For `Cc1ccc(-c2noc(-c3ccc(-n4nncc4C)cc3)n2)cc1`, the “survival and reproduction score” value was 4.
In the case of `Cc1ccc(-c2noc(C3CCCCC3)n2)cc1`, the “survival and reproduction score” value is reported as 0 (active).
In the case of `O=C(CSc1nnc(-c2cccc3ccccc23)o1)Nc1cccc(F)c1`, the “survival and reproduction score” value is reported as 4.
`COc1ccc(Cl)cc1-c1nc(-c2ccccc2C)no1` was tested, and the “survival and reproduction score” value was 4.
For `COc1ccc(-c2nnc(SCC(=O)Nc3ccc(Br)cc3C)o2)cc1`, the “survival and reproduction score” value was 4.
